Bioassay records from PubChem.
D2 PAM-1 = HTS Assay for Positive Allosteric Modulators of the Human D2 Dopamine Receptor: Primary Screen for Potentiators; potentiation, % at 10 µM; D(2) dopamine receptor (Homo sapiens), P14416; 340,000 compounds, 0.34% hits; HEK293 T-REx D2, calcium flux, EC20 dopamine potentiation; AID 485347, 2010;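 active means potentiation over 3 SD above the plate norm, cut at about 30% in these data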; further: 0% is about no effect
Target sequence (P14416 whole entry, looked up): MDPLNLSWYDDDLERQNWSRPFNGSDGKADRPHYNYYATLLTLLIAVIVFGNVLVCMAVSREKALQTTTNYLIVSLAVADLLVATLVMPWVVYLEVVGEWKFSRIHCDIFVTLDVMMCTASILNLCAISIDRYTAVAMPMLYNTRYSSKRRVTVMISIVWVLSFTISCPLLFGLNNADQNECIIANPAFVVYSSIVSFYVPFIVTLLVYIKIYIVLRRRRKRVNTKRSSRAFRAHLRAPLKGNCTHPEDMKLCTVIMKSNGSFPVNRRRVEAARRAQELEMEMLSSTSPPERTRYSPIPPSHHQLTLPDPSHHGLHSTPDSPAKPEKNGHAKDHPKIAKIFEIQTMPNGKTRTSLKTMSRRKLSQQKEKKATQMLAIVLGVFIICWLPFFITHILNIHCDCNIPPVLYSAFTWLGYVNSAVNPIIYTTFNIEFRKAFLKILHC
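Tetracycline-induced Hek293 Trex D2 cells, force-coupled to calcium, loaded with no-wash calcium dye. Compound added with 180 s kinetic read for agonism, then EC20 dopamine and a further 180 s read for potentiation.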
D2 antag = HTS Assay for Allosteric Antagonists of the Human D2 Dopamine Receptor: Primary Screen for Antagonists; D(2) dopamine receptor (Homo sapiens), P14416; HEK293 TREx D2 cells, calcium flux, dopamine EC80; inhibition, % at 10 µM; 340,000 compounds, 2% hits; AID 485344, 2010; in the data active means inhibition above about 30%; inactive means below that, where a call was filed; further: 0% is about no effect
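Overnight-induced (tetracycline, 30 C) HEK293 T-REx cells carrying force-coupled D2 receive a no-wash calcium dye, then compound, then EC80 dopamine at 180 s; signals are read kinetically throughout.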
D2 ag-1 = Beta-Arrestin HTS for Positive Allosteric Modulators of the Human D2 Dopamine Receptor: Agonists; activation, % (concentration not given with the values); AID 624465, 2012; DiscoveRx PathHunter D2 beta-arrestin, luminescence, 90 min; 100% = 57 uM dopamine signal; 360,000 compounds, 0.084% hits; D(2) dopamine receptor (Homo sapiens), P14416; in the data active means activation above about 40%; inconclusive means between about 15% and that limit
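Agonist mode: compounds alone added to overnight-plated D2 PathHunter cells for 90 min at 37 C, with 57 uM final dopamine (EC100) defining full response. Beta-arrestin recruitment detected by chemiluminescent reagent, read after 1 h at ambient temperature.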
D2 PAM-2 = Beta-Arrestin HTS for Positive Allosteric Modulators of the Human D2 Dopamine Receptor: Potentiators; 360,000 compounds, 0.23% hits; potentiation, % (concentration not given with the values); D(2) dopamine receptor (Homo sapiens), P14416; DiscoveRx D2 beta-arrestin cells, luminescence, 90 min; 100% = 57 uM dopamine signal; in the data active means potentiation above about 50%; inconclusive means mostly about 30% to 49%
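PathHunter beta-arrestin assay in DiscoveRx D2 cells. Compounds were added with an EC20 of dopamine (50 nM final) for 90 min at 37 deg C. Luminescence was read 1 h after detection reagent, with 57 uM dopamine as the EC100 control.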
D2 ag-2 = HTS Assay for Allosteric Agonists of the Human D2 Dopamine Receptor: Primary Screen for Agonists | D(2) dopamine receptor (Homo sapiens), P14416 | HEK293 T-REx D2 cells, calcium flux agonist mode | activation, % at 2 µM | 340,000 compounds, 0.53% hits;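 active means activation over 3 SD above normal in the single-dose calcium agonist read, cut at about 30% in these data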; further: 0% is about no effect
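HEK293 Trex D2 cells, tetracycline-induced, o/n 30 C 5% CO2; no-wash Ca dye, RT 30–90 min; 10-cycle baseline, 23 nl cpd added, kinetic Ca read 180 s; agonist hits = positive Ca response.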
D3 ag = qHTS of D3 Dopamine Receptor Agonist: D3 Dopamine Receptor B-arrestin Agonist Confirmatory Assay; shares compounds with D2 ag-2; DiscoveRx D3 beta-arrestin cells, luminescence, 90 min; Potency, µM (doses to about 76.9 µM), for the others: at the highest dose activation, usual class: activators; 2,300 compounds, 4% hits; AID 720506, 2013;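 further: potency means the concentration at half of the fitted maximal effect; 100% = dopamine control response; nearly all actives have a fitted effect of over 70% in size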
D2 ag-3 = qHTS of D3 Dopamine Receptor Agonist: D2 Dopamine Receptor B-arrestin Agonist Counterscreen. shares compounds with D2 ag-2. DiscoveRx PathHunter D2 beta-arrestin, luminescence, 90 min; response scale: percent relative to full dopamine signal. Potency, µM (top dose mostly 76.9 µM), without a hit: at the top dose activation, usual class: activators. 2,300 compounds, 5.9% hits. AID 720507, 2013; further: potency means the concentration at half of the fitted maximal effect; % of control where 0% means no effect; nearly all actives have a fitted effect of over 70% in size
An asterisk follows results filed as active; ? = inconclusive; nt = not tested or not shown; ! = not confirmed by another sample. A selection: hits, their analogues and other compounds. The true share with any hit is near 2.4%. Unless noted, the call rests on the fitted dose curve; in most records, active means well fitted activation curve with a large enough effect; inconclusive means small, poorly fitted or top-dose-only effect; inactive means flat fitted curve, though single readings scatter.

SMILES | D2 PAM-1 | D2 antag | D2 ag-1 | D2 PAM-2 | D2 ag-2 | D3 ag | D2 ag-3
CCOc1ccc(NC(=S)NC(=O)c2c(Br)cnn2C)c([N+](=O)[O-])c1 | -15.8 | 4.5 | -4.9 | -5.5 | 47.8* | -5.1% | 1.4%
CCn1c(CCC(=O)Nc2ccccc2F)nnc1SCC(=O)Nc1ccc(OC)cc1 | 5.4 | -1.8 | -2.5 | -22.5 | -0.1 | nt | nt
O=C(N1CCN(c2ccccc2)CC1)C12CC3CC(CC(C3)C1)C2 | -30.0 | 72.0* | 7.1 | -1.7 | 80.5* | 21.7% | 20.9%
COc1ccccc1CNC(=O)C1CSC2(C)CCC(=O)N12 (configuration not stated) | -4.3 | 6.7 | -2.9 | -0.5 | 0.3 | nt | nt
CCOC(=O)c1cc2c(=O)n3ccccc3nc2n(CC2CCCO2)c1=NC(=O)c1ccc(C)cc1 (configuration not stated) | 17.3 | nt | nt | nt | -0.9 | nt | nt
COC(=O)Nc1ncc(CN2CCC(c3ccccc3)CC2)s1 | -27.7 | 98.1* | 13.2 | -24.7 | 84.8* | 8.3% | 22.1%
COc1ccccc1/C=C/C(=O)Nc1nc2n(n1)C(c1ccc(F)cc1)C=C(c1ccccc1)N2 (configuration not stated) | 3.5 | nt | nt | nt | -1.1 | nt | nt
CC1(C)CC(O)(CNCc2ccc3c(c2)OCO3)CCO1 (configuration not stated) | -21.6 | 87.8* | ? | 18.2 | 70.2* | 30.0% | ?
CN(Cc1ccccc1)Cc1nc2c([nH]1)c(=O)n(C)c(=O)n2C | -0.8 | -16.4 | -0.8 | 0.8 | 0.3 | nt | nt
Cc1ccccc1NC(=O)COc1coc(CN2CCN(Cc3ccccc3)CC2)cc1=O | -33.5 | -3.8 | 0.8 | -13.3 | 73.6* | -31.7% | -3.1%
COc1c(O)cccc1/C=N/NC(=O)Cn1ccnc1C | 8.5 | -2.8 | 1.0 | -11.8 | -0.4 | nt | nt
CSCCC(NC(=O)c1ccc(Cl)cc1)C(=O)OCC(=O)N1CCCC1=O (configuration not stated) | -10.9 | 1.4 | -0.7 | 2.3 | 1.3 | nt | nt
CC(C(O)c1ccc(O)cc1)N1CCC(Cc2ccccc2)CC1 (configuration not stated) | -25.6 | 77.2* | -2.9 | -33.5 | 32.9*! | -19.0% | 3.2%
CC(C)(C)C1CCC(OCC(O)CN2CCN(c3ccccn3)CC2)CC1 (configuration not stated) | -31.6 | 63.5* | ? | 20.3 | 62.1* | 0.631µM* | 20µM*
COc1ccccc1N1CCN(CC(=O)c2c(C)n(C)c3ccccc23)CC1 | -25.0 | 24.4 | -1.0 | -31.3 | -0.5 | nt | nt
CCOC(=O)C1CCN(Cc2cccc(Oc3ccc(Cl)cc3)c2)CC1 | -26.8 | 71.7* | ? | 17.1 | 62.0* | ? | 39.8µM*
Oc1ccc(N2CCN(Cc3ccc(OCCCN4CCCCC4)cc3)CC2)cc1 | -29.4 | 91.3* | 46.7* | 5.2 | 71.6* | ? | 4.47µM*
O=C(c1ccc(Br)cc1)c1coc2ccc(O)cc12 | nt | nt | 0.7 | 5.1 | nt | nt | nt
OC1(CNCc2ccccc2)C2CC3CC(C2)CC1C3 (configuration not stated) | -19.0 | 56.5* | 0.8 | -14.4 | 49.4* | -16.5% | 3.9%
COc1ccccc1N1CCN(c2nc3ccc(C)cc3n3nnnc23)CC1 | -10.0 | nt | nt | nt | 6.2 | nt | nt
Cc1cc(=O)n2nc(N3CCC(C(=O)N4CCN(c5ccccc5)CC4)CC3)sc2n1 | -1.2 | 5.7 | 5.5 | -9.2 | 20.5 | ? | 25.7%
O=C(Nc1ccc(C(F)(F)F)cc1[N+](=O)[O-])O[C@H]1[C@H](Cc2ccccc2)NS(=O)(=O)[C@H]2C[C@@H]3C=C[C@]12O3 | -22.6 | -3.2 | ? | 11.4 | 44.3* | 12.0% | 13.2%
CC(=O)c1ccc(OCC(O)CN2CCN(c3ccccn3)CC2)cc1 (configuration not stated) | -19.7 | 88.2* | 47.4* | 93.6* | 83.1* | ? | 3.98µM*
Cc1ccc2c(c1)C1CN(C)CCC1N2C(=O)Nc1ccc(Cl)cc1 (configuration not stated) | -16.5 | -19.1 | -1.1 | -16.4 | 2.8 | nt | nt
COc1ccccc1CN1C(=O)CN(C2CCCCCC2)C(=O)C1c1ccc(C)cc1 (configuration not stated) | 6.3 | nt | nt | nt | nt | nt | nt
SMILES | D2 PAM-1 | D2 antag | D2 ag-1 | D2 PAM-2 | D2 ag-2 | D3 ag | D2 ag-3
O=C(Cc1c[nH]c2ccccc12)Nc1ccccc1N1CCOCC1 | 0.5 | -26.1 | 7.0 | -0.7 | 4.2 | nt | nt
COc1cccc(CNC(=O)CCC2CCCN(C(=O)c3cc(C)on3)C2)c1 (configuration not stated) | -1.8 | 14.9 | -1.9 | -4.4 | 0.2 | nt | nt
COc1ccc(N2CCN(C(=O)CCCn3nnnc3CN3CCOCC3)C(C)C2)cc1 (configuration not stated) | 1.2 | 15.9 | -1.9 | -5.8 | -0.1 | nt | nt
CCOc1cc(-c2c(C)c(CC)nc(N)c2C#N)ccc1O | -11.1 | 5.1 | ? | 4.0 | 23.8 | 3.5% | ?
O=c1[nH]c(S)nc2sc3c(c12)CCCC3 | 6.3 | -4.4 | -7.4 | 0.6 | -0.5 | nt | nt
CCN(CC)c1ccc2cc(S(=O)(=O)c3ccc(C)cc3)c(=O)oc2c1 | 2.3 | 4.9 | 1.5 | -2.3 | 28.7 | -2.5% | 1.7%
COc1ccccc1CNC(=O)COC(=O)CSc1ccc(C)c(C)c1 | -5.0 | -4.6 | -3.3 | -11.7 | -0.4 | -7.0% | -4.9%
COC(=O)c1nc[nH]c1C(=O)OC | 16.0 | nt | -3.2 | -3.3 | nt | nt | nt
CCOC(=O)C1(CCOc2ccccc2)CCN(CCCn2cccn2)CC1 | -21.4 | 76.8* | 1.8 | -13.2 | 57.0* | 8.0% | 18.4%
Cc1ccc(C(C)C)cc1S(=O)(=O)NCc1ccccn1 | 1.2 | nt | -2.1 | 6.0 | nt | -3.3% | 0.0%
CC(C)(O[C@@H]1O[C@H](CO)[C@@H](O)[C@H](O)[C@H]1O)[C@@H]1CC=C(C(=O)O)CC1 | 10.4 | -18.4 | -2.0 | 4.6 | -1.0 | -3.2% | -2.1%
